Test results from PubChem BioAssay (NCATS).
Results filed as inconclusive are left out. A call without a number means that no potency is given here. Unmarked numbers belong to inactive results. Calls of active or inactive are those of the source. The call rests on the fitted dose curve; in most records, active means well fitted curve in the direction sought with a large enough effect; inconclusive means small, poorly fitted or top-dose-only effect, or another doubt; inactive means no such curve, though single readings can be large; an effect the other way counts as inactive or inconclusive.

Columns and labels:
[1] = tested on: Zika virus NS2B-NS3 protease (unlinked); experiment: Optimization of GU AMC qHTS for Zika virus inhibitors: Unlinked NS2B-NS3 protease assay (AID 1347151); further: nearly all actives have a fitted effect of over 80% in size
Procedure, shortened: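 In this qHTS, compounds acted on 25 nM unlinked Zika NS2B–NS3 in pH 8.0 Tris/Tween buffer. Cleavage of an AMC peptide ran 15 min at room temperature, to about 20% conversion.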

[2] = tested on: Zika virus NS2B-NS3 protease; experiment: Primary screen GU AMC qHTS for Zika virus inhibitors (AID 1347154); further: nearly all actives have a fitted effect of over 70% in size; further: potency means the concentration at half of the fitted maximal effect
Procedure, shortened: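 Fluorogenic AMC-substrate cleavage by noncovalent NS2B-NS3 protease complex (25 nM, pH 8.0 Tris buffer with Tween 20) followed for 15 minutes at room temperature (~20% conversion). Percent inhibition from ex340/em450 signal change, fitted by 4-parameter Hill equation.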

[3] = molecular target: Lysine-specific demethylase 5B (Homo sapiens) (UniProt Q9UGL1); experiment: Optimization screen for KDM5B Histone Demethylases FDH coupled qHTS against the LOPAC library (AID 1347166); conditions: KDM5B demethylation, FDH-coupled NADH fluorescence (FDH is formaldehyde dehydrogenase); at 57.5 µM (top of the series)
Procedure, shortened: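 KDM5BDeltaAP (200nM final) in 50mM HEPES pH 7.5, 0.01% Tween-20 was preincubated with compound for 10 min at room temperature. A substrate mix of 12.5uM H3K4Me3, 25uM a-ketoglutarate, ascorbate, Fe2+, NAD+ and formaldehyde dehydrogenase was then added. NADH fluorescence (340/450 nm) was read initially and after 30 min.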

[4] = qHTS of pediatric cancer cell lines to identify multiple opportunities for drug repurposing: Confirmatory screen for Rh30 cells (AID 1347126); further: potency means the concentration at half of the fitted maximal effect; nearly all actives have a fitted effect of over 55% in size
Procedure, shortened: (§1)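 Cells (500-1,000/well) rested 5 h, then received compounds for 48 h; metabolically active cells were measured by CellTiter-Glo luminescence. Final concentrations spanned up to 46 µM (MIPE, 11-point) or 0.59 nM-46 µM (NPC, 8-point) in primary screens, 11-point in follow-ups.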

[5] = qHTS of pediatric cancer cell lines to identify multiple opportunities for drug repurposing: Confirmatory screen for SK-N-SH cells (AID 1347129);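 further: potency means the concentration at half of the fitted maximal effect; cells exposed to compound for 48 h before viability read; nearly all actives have a fitted effect of over 60% in size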
Procedure, shortened: as §1

[6] = molecular target: N-terminal Xaa-Pro-Lys N-methyltransferase 1 (Homo sapiens) (UniProt Q9BV86); experiment: qHTS Assay for Inhibitors of N-terminal methyltransferase 1 (NTMT1): LOPAC validation of the NTMT1 SAHH-coupled ThioGlo3 Assay (AID 1347143);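 further: SAH from peptide methylation measured as thiol fluorescence via SAHH coupling and ThioGlo3; nearly all actives have a fitted effect of over 70% in size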; further: potency means the concentration at half of the fitted maximal effect
Procedure, shortened: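 NTMT1 125nM + cpds (various conc.), 1 min RT; add SAM 100uM/SAHH 10uM/ThioGlo3 15uM (addition mix). SAHH-coupled thiol detection, Ex340/Em450, t0 and 30 min RT; signal normalized to background. LOPAC 1280-cpd pilot.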

[7] = tested on: Zika virus NS2B-NS3 protease (linked construct); experiment: Confirmatory screen NINDS AMC qHTS for Zika virus inhibitors (AID 1347152);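 further: AMC fluorescence gain from cleaved Bz-Nle-KRR-AMC substrate over 15 min; top concentration of the series differs between compounds; nearly all actives have a fitted effect of over 70% in size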
Procedure, shortened: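 Concentration-response confirmation used the NINDS linked protease (NS2B hydrophilic domain joined to NS3 protease domain), 1 nM, with a 15-min compound preincubation. Substrate, Nle-KRR-AMC at 10 microM, was read by UV fluorescence before and after 15 min.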

[8] = tested on: Zika virus NS2B-NS3 protease (unlinked complex); experiment: Confirmatory screen GU AMC qHTS for Zika virus inhibitors (AID 1347153); further: nearly all actives have a fitted effect of over 70% in size
Procedure, shortened: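 Unlinked NS2B-NS3 complex (25 nM) in 10 mM Tris-HCl pH 8.0, 0.01% Tween 20 preincubated 15 min with compound, then 10 microM Bz-Nle-KRR-AMC (Km 18.3 µM). Fluorescence change over 15 min, normalized, Hill-fitted.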

[9] = Confirmatory screen NINDS Rhodamine qHTS for Zika virus inhibitors (AID 1347161); further: potency means the concentration at half of the fitted maximal effect; nearly all actives have a fitted effect of over 60% in size
Procedure, shortened: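 Rhodamine110-peptide cleavage (1.5 µM substrate) by 25 nM linked NS2B-NS3 enzyme at pH 8.0 (Tris, Tween 20), after 15 min RT preincubation with compounds; 15-min fluorescence change normalized to controls and Hill-fitted.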

[10] = tested on: Zika virus NS2B-NS3 protease (linked); experiment: 384 well plate NINDS AMC confirmatory qHTS for Zika virus inhibitors (AID 1347163); conditions: Recombinant NS2B-NS3 protease, Ac-VKTGKR-AMC fluorescence; further: potency means the concentration at half of the fitted maximal effect; nearly all actives have a fitted effect of over 50% in size
Procedure, shortened: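 Fluorescence at 355/460 nm was read after 25 minutes of cleavage of 30 microM Ac-VKTGKR-AMC at room temperature, in the dark. Before substrate addition, compounds (up to 1 mM final) sat ~15 minutes with 5, 30 or 60 nM linked protease. Signals were normalized to no-enzyme and no-inhibitor wells.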

[11] = tested on: Zika virus NS2B-NS3 protease (linked construct); experiment: 384 well plate NINDS Rhodamine confirmatory qHTS for Zika virus inhibitors (AID 1347164); conditions: rhodamine-110 peptide substrate fluorescence; further: potency means the concentration at half of the fitted maximal effect; nearly all actives have a fitted effect of over 65% in size
Procedure, shortened: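 Cleavage of Ac-LKRR-Rhodamine 110 (10 microM final) by linked protease (final 5, 30 or 60 nM) was followed as fluorescence at 485/538 nm after 25 min, room temperature, dark. Compounds preincubated ~15 min.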

[12] = Vero cells viability qHTS for Zika virus inhibitors (AID 1347167)
Procedure, shortened: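 Luminescent ATP readout (CellTiter Glo) after 30 min at 37 degrees C gives viability; cells in DMEM + 4% FBS were treated 24 to 48 hours with compound, following overnight attachment.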

[13] = Tertiary RLuc qRT-PCR qHTS assay for Zika virus inhibitors (AID 1347169); further: potency means the concentration at half of the fitted maximal effect; nearly all actives have a fitted effect of over 55% in size
Procedure, shortened: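 Inhibition of ZIKV-RLuc replication in Vero cells, read as Renilla luminescence 1-1.5 hrs after live-cell substrate addition, following 48-72 hrs infection at MOI 1-2 in presence of compound.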

[14] = qHTS to identify inhibitors of the type 1 interferon - major histocompatibility complex class I in skeletal muscle: primary screen against the NCATS Pharmaceutical Collection (AID 1347407);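 further: luminescence of HiBiT knocked into endogenous HLA-B as interferon-induced MHC class I level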
Procedure, shortened: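 A qHTS format is used: 8-point, 1:5 compound series with 46 uM top final concentration, applied alongside 4 ng/ml IFN-beta to HLA-B*08:01-HiBiT knock-in myoblasts. Luminescence is measured after 24 h treatment.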

Chain of Lysine-specific demethylase 5B (Homo sapiens) (Q9UGL1 whole entry, looked up): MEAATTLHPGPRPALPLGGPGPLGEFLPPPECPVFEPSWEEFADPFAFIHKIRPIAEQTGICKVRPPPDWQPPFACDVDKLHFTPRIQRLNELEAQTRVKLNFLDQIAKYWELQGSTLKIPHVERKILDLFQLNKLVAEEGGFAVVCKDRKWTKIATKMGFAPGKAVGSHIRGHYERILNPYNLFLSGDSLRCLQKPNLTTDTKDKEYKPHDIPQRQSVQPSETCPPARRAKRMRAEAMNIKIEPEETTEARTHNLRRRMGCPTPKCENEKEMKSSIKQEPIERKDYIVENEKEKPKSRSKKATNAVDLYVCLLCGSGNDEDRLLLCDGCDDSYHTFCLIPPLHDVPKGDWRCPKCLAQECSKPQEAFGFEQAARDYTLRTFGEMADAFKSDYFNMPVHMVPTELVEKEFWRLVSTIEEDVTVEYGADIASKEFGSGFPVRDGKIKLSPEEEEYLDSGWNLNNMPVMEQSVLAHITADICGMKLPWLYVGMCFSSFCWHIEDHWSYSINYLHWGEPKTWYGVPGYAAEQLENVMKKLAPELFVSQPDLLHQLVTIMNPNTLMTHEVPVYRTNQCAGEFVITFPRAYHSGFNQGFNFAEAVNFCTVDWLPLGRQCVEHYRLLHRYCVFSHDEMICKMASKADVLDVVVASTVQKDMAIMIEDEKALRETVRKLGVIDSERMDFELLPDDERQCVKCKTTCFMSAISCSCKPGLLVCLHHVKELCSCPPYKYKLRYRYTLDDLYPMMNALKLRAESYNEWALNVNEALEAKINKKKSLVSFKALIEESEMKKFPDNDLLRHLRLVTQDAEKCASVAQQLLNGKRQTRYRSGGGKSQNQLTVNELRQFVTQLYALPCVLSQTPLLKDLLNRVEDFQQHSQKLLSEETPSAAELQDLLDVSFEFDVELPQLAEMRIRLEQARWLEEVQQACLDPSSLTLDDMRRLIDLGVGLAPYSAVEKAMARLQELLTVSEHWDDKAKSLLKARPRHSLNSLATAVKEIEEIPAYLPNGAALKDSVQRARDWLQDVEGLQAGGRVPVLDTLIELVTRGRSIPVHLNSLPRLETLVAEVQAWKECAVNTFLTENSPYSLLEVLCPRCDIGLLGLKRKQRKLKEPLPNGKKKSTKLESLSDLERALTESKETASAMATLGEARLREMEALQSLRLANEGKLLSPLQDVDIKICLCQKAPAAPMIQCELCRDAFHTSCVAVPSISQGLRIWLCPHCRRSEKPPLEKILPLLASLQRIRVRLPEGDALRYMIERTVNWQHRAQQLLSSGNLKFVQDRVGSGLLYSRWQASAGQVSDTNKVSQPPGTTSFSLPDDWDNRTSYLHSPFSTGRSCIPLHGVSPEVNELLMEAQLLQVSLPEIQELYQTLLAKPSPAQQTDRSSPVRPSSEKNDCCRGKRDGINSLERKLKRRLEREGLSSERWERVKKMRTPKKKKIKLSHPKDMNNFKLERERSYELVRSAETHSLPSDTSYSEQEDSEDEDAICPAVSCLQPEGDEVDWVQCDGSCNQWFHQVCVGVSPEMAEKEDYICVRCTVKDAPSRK
Chain of N-terminal Xaa-Pro-Lys N-methyltransferase 1 (Homo sapiens) (Q9BV86 whole entry, looked up): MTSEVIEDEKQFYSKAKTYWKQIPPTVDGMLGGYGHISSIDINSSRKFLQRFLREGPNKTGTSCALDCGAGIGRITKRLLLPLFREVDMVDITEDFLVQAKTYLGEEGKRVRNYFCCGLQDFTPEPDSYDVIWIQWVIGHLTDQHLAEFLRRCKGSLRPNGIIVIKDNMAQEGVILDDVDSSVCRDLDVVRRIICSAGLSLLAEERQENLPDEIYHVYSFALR

## CCN(CC)CC#CCOC(=O)C(O)(c1ccccc1)C1CCCCC1 (stereo not given)
[1]
  Potency: inactive
[2]
  Potency: inactive
[3]
  activity, negative = inhibition: -11%

## CO[C@@]12[C@H](COC(N)=O)C3=C(C(=O)C(C)=C(N)C3=O)N1C[C@@H]1N[C@@H]12
[4]
  Potency: 9.27 µM (active)
[5]
  Potency: 14.8 µM (active)
[2]
  Potency: inactive

## O=C(O)C1CCCN(CCC=C(c2ccccc2)c2ccccc2)C1 (stereo not given)
[6]
  Potency: inactive
[1]
  Potency: inactive
[2]
  Potency: inactive
[3]
  activity, negative = inhibition: -3.3%

## N[C@@H](Cc1ccc(O)c(O)c1)C(=O)O
[6]
  Potency: 50.1 µM (active)
[2]
  Potency: 27.1 µM (active)
[3]
  activity, negative = inhibition: 0.726%

## CC1=C(C(=O)O)N2C(=O)[C@@H](NC(=O)C(N)c3ccccc3)[C@H]2SC1 (stereo not given in full)
[6]
  Potency: inactive
[1]
  Potency: inactive
[2]
  Potency: inactive
[3]
  activity, negative = inhibition: -17.9%

## O=C(O)c1ccc(-n2nc(-c3ccccc3O)nc2-c2ccccc2O)cc1
[7]
  Potency: inactive
[8]
  Potency: inactive
[2]
  Potency: inactive
[9]
  Potency: 11 µM (active)
[10]
  Potency: 112 µM (active)
[11]
  Potency: 35.5 µM (active)
[12]
  Potency: inactive
[13]
  Potency: 13.1 µM (active)
[14]
  Potency: inactive

## Cc1noc(NS(=O)(=O)c2ccc(N)cc2)c1C
[2]
  Potency: inactive

## NC(=O)c1cccc(N)c1
[6]
  Potency: inactive
[2]
  Potency: inactive

## NC(=O)c1ccc2[nH]ccc2c1
[6]
  Potency: inactive
[2]
  Potency: inactive
[3]
  activity, negative = inhibition: -16.4%

## CCN(CC)CCn1c(=O)c(Cc2ccc(OC)cc2)nc2ccccc21
[1]
  Potency: inactive
[2]
  Potency: inactive
[3]
  activity, negative = inhibition: -17%
